Experimental data as given in PubChem BioAssay (NCI).
About 83,000 compounds went through this panel and 20% of them were active in at least one assay; those are over-represented in the sample as a whole.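 Growth was measured after 48 h exposure to one concentration of compound in 96-well plates. Values under 10 count as active.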 Activity calls are given as the source filed them.

Tests used:
Test in all cases: NCI-60 one-dose screen, 48 h (100 = growth as untreated, 0 = no growth, -100 = all killed)
HCT-15 colon = conditions: 10 µM unless noted
HT29 colon = conditions: 10 µM unless noted
SNB-75 CNS = conditions: 10 µM unless noted
SNB-19 CNS = conditions: 10 µM unless noted
U251 CNS = conditions: 10 µM unless noted
PC-3 prostate = conditions: 10 µM unless noted
SK-MEL-5 melanoma = conditions: 10 µM unless noted
UACC-62 melanoma = conditions: 10 µM unless noted
LOX IMVI melanoma = conditions: 10 µM
SK-MEL-28 melanoma = conditions: 10 µM unless noted
SK-MEL-2 melanoma = conditions: 10 µM unless noted
EKVX NSCLC = conditions: 10 µM unless noted
SN12C renal = conditions: 10 µM unless noted
UO-31 renal = conditions: 10 µM unless noted
TK-10 renal = conditions: 10 µM unless noted
ACHN renal = conditions: 10 µM unless noted
CAKI-1 renal = conditions: 10 µM unless noted
A498 renal = conditions: 10 µM unless noted
CCRF-CEM leukemia = conditions: 10 µM unless noted
MOLT-4 leukemia = conditions: 10 µM unless noted

Measured: growth

Cc1cc(CC(=O)NCCO)n(CCO)c(=O)c1
inactive: HCT-15 colon 109% | HT29 colon 98.3% | SNB-75 CNS 95.3% | SNB-19 CNS 103% | U251 CNS 97.9% | PC-3 prostate 104% | SK-MEL-5 melanoma 104% | UACC-62 melanoma 105% | LOX IMVI melanoma 98.8% | SK-MEL-28 melanoma 118% | SK-MEL-2 melanoma 109% | EKVX NSCLC 93.7% | SN12C renal 103% | UO-31 renal 94.4% | TK-10 renal 94.1% | ACHN renal 106% | CAKI-1 renal 101% | A498 renal 89.4%

Cc1ccc(Cc2ccc(C)cc2)cc1
inactive: HCT-15 colon 101% | HT29 colon 105% | SNB-75 CNS 101% | SNB-19 CNS 109% | U251 CNS 101% | PC-3 prostate 100% | SK-MEL-5 melanoma 101% | UACC-62 melanoma 104% | LOX IMVI melanoma 99.4% | SK-MEL-28 melanoma 107% | SK-MEL-2 melanoma 99.6% | EKVX NSCLC 94.9% | SN12C renal 110% | UO-31 renal 81.1% | TK-10 renal 107% | ACHN renal 99.9% | CAKI-1 renal 99.8% | A498 renal 93.2%

O=C(NCCc1ccccc1)/C(=C\c1ccc(Cl)cc1Cl)NC(=O)c1ccccc1
inactive: HCT-15 colon 98.4% | HT29 colon 98.3% | SNB-75 CNS 83.4% | SNB-19 CNS 99.2% | U251 CNS 97% | PC-3 prostate 88.8% | SK-MEL-5 melanoma 96.4% | UACC-62 melanoma 98.6% | LOX IMVI melanoma 92.7% | SK-MEL-28 melanoma 105% | SK-MEL-2 melanoma 114% | EKVX NSCLC 96% | SN12C renal 96.1% | UO-31 renal 88.5% | TK-10 renal 96.6% | ACHN renal 98.9% | CAKI-1 renal 92.9% | A498 renal 87.5% | CCRF-CEM leukemia 97.9% | MOLT-4 leukemia 94.7%

O=C1C=C[C@H](O)[C@@]2(CO)O[C@@H]12
active: SK-MEL-2 melanoma -12.4% | CCRF-CEM leukemia -51%
inactive: HCT-15 colon 104% | HT29 colon 53.9% | SNB-75 CNS 81% | SNB-19 CNS 100% | U251 CNS 91.4% | PC-3 prostate 82.3% | SK-MEL-5 melanoma 100% | UACC-62 melanoma 65.8% | LOX IMVI melanoma 66.7% | SK-MEL-28 melanoma 42.1% | EKVX NSCLC 72.4% | SN12C renal 88.7% | UO-31 renal 48.1% | TK-10 renal 109% | ACHN renal 76.7% | CAKI-1 renal 40% | A498 renal 101%

CC(=O)NC(CCC(=O)c1ccccc1)C(=O)O (stereo unspecified)
inactive: HCT-15 colon 104% | HT29 colon 93.6% | SNB-75 CNS 90% | SNB-19 CNS 101% | U251 CNS 87.6% | PC-3 prostate 80.2% | SK-MEL-5 melanoma 97% | UACC-62 melanoma 97.4% | LOX IMVI melanoma 100% | SK-MEL-28 melanoma 105% | SK-MEL-2 melanoma 104% | EKVX NSCLC 99.2% | SN12C renal 98.5% | UO-31 renal 98.5% | TK-10 renal 93.8% | ACHN renal 108% | CAKI-1 renal 102% | A498 renal 99.4% | CCRF-CEM leukemia 103%

O=C(N/N=C\c1ccc(Cl)cc1Cl)c1ccncc1
inactive: HCT-15 colon 102% | HT29 colon 90.1% | SNB-75 CNS 77.4% | SNB-19 CNS 92.8% | U251 CNS 92.7% | PC-3 prostate 94% | SK-MEL-5 melanoma 98.9% | UACC-62 melanoma 106% | LOX IMVI melanoma 85.4% | SK-MEL-28 melanoma 103% | SK-MEL-2 melanoma 94.4% | EKVX NSCLC 101% | SN12C renal 98.7% | UO-31 renal 90.7% | TK-10 renal 91.4% | ACHN renal 105% | CAKI-1 renal 99% | A498 renal 95.8% | CCRF-CEM leukemia 99.6% | MOLT-4 leukemia 94.5%

CC(=O)NNC(=S)/N=C\C(C(=O)c1ccccc1)=C(/O)c1ccccc1
inactive: HCT-15 colon 98.7% | HT29 colon 93.8% | SNB-75 CNS 86.3% | SNB-19 CNS 105% | U251 CNS 99.5% | PC-3 prostate 93% | SK-MEL-5 melanoma 101% | UACC-62 melanoma 101% | LOX IMVI melanoma 94% | SK-MEL-28 melanoma 106% | SK-MEL-2 melanoma 110% | EKVX NSCLC 99.4% | SN12C renal 107% | UO-31 renal 79.8% | TK-10 renal 130% | ACHN renal 99.5% | CAKI-1 renal 98.3% | A498 renal 105% | CCRF-CEM leukemia 102%

N#C/C(=C\NC(=S)N=Nc1c(O)[nH]c2ccccc12)c1nc2ccccc2s1
inactive: HCT-15 colon 101% | HT29 colon 106% | SNB-75 CNS 85.1% | SNB-19 CNS 104% | U251 CNS 92.5% | PC-3 prostate 86.1% | SK-MEL-5 melanoma 94.9% | UACC-62 melanoma 94.3% | LOX IMVI melanoma 96.6% | SK-MEL-28 melanoma 112% | SK-MEL-2 melanoma 105% | EKVX NSCLC 99.3% | SN12C renal 110% | UO-31 renal 79.2% | TK-10 renal 140% | ACHN renal 89.6% | CAKI-1 renal 96.2% | A498 renal 89% | CCRF-CEM leukemia 93.4% | MOLT-4 leukemia 99.4%

O=c1n(CC2CO2)c(=O)n(CC2CO2)n1CC1CO1 (stereo unspecified)
inactive: HCT-15 colon 60.5% | HT29 colon 69.5% | SNB-75 CNS 79.5% | SNB-19 CNS 62.4% | U251 CNS 54.3% | PC-3 prostate 70% | SK-MEL-5 melanoma 67.1% | UACC-62 melanoma 54.1% | LOX IMVI melanoma 52.1% | SK-MEL-28 melanoma 93% | SK-MEL-2 melanoma 41.1% | EKVX NSCLC 97.4% | SN12C renal 69.7% | UO-31 renal 51% | TK-10 renal 74.2% | ACHN renal 22.3% | CAKI-1 renal 28.6% | A498 renal 85.2% | CCRF-CEM leukemia 37.5%

Cc1ccc(C)c(CCO)c1
inactive: HCT-15 colon 112% | HT29 colon 109% | SNB-75 CNS 95.7% | SNB-19 CNS 101% | U251 CNS 90.6% | PC-3 prostate 95.5% | SK-MEL-5 melanoma 90.7% | UACC-62 melanoma 103% | LOX IMVI melanoma 100% | SK-MEL-28 melanoma 105% | SK-MEL-2 melanoma 134% | EKVX NSCLC 112% | SN12C renal 99.9% | UO-31 renal 93.7% | TK-10 renal 99.6% | ACHN renal 107% | CAKI-1 renal 115% | A498 renal 85.8% | CCRF-CEM leukemia 119% | MOLT-4 leukemia 113%

COc1cccc(C(=O)NNC(=O)c2cccc3ccccc23)c1
inactive: HCT-15 colon 100% | HT29 colon 98.2% | SNB-75 CNS 98.7% | SNB-19 CNS 110% | U251 CNS 102% | PC-3 prostate 106% | SK-MEL-5 melanoma 107% | UACC-62 melanoma 128% | LOX IMVI melanoma 98.5% | SK-MEL-28 melanoma 117% | SK-MEL-2 melanoma 107% | EKVX NSCLC 106% | SN12C renal 108% | UO-31 renal 97% | TK-10 renal 120% | ACHN renal 106% | CAKI-1 renal 102% | A498 renal 105% | CCRF-CEM leukemia 104%

CC(=O)CSc1ncnc2nc[nH]c12
inactive: HCT-15 colon 96.1% | HT29 colon 104% | SNB-75 CNS 89.3% | SNB-19 CNS 99.7% | U251 CNS 101% | PC-3 prostate 92.5% | SK-MEL-5 melanoma 95.8% | UACC-62 melanoma 74.6% | LOX IMVI melanoma 42.2% | SK-MEL-28 melanoma 82.3% | SK-MEL-2 melanoma 95% | EKVX NSCLC 95.4% | SN12C renal 96.9% | UO-31 renal 88.1% | TK-10 renal 88.8% | ACHN renal 93% | CAKI-1 renal 80.9% | A498 renal 66.1% | CCRF-CEM leukemia 89.3% | MOLT-4 leukemia 87.4%

C=CCNC(=S)N/C=C(/C(=O)c1ccccc1)c1ccccc1
inactive: HCT-15 colon 108% | HT29 colon 120% | SNB-75 CNS 88.5% | SNB-19 CNS 106% | U251 CNS 96.7% | PC-3 prostate 99.9% | SK-MEL-5 melanoma 102% | UACC-62 melanoma 98.8% | LOX IMVI melanoma 98.1% | SK-MEL-28 melanoma 104% | SK-MEL-2 melanoma 120% | EKVX NSCLC 106% | SN12C renal 93.6% | UO-31 renal 95.3% | TK-10 renal 107% | ACHN renal 97.7% | CAKI-1 renal 101% | A498 renal 98% | CCRF-CEM leukemia 101% | MOLT-4 leukemia 99.2%

CCOC(=O)/C(C#N)=C\c1c[nH]c2ccccc12
inactive: HCT-15 colon 93.8% | HT29 colon 105% | SNB-75 CNS 85.9% | SNB-19 CNS 97.6% | U251 CNS 98.1% | PC-3 prostate 99.1% | SK-MEL-5 melanoma 106% | UACC-62 melanoma 85.2% | LOX IMVI melanoma 93.2% | SK-MEL-28 melanoma 206% | SK-MEL-2 melanoma 105% | EKVX NSCLC 75.7% | SN12C renal 90.5% | UO-31 renal 69.6% | TK-10 renal 221% | ACHN renal 85.1% | CAKI-1 renal 30.8% | A498 renal 153% | CCRF-CEM leukemia 108% | MOLT-4 leukemia 81.6%

CCOC(=O)C(COS(C)(=O)=O)(COS(C)(=O)=O)C(=O)OCC
inactive: HCT-15 colon 107% | HT29 colon 108% | SNB-75 CNS 99.4% | SNB-19 CNS 106% | U251 CNS 101% | PC-3 prostate 98.5% | SK-MEL-5 melanoma 109% | UACC-62 melanoma 103% | LOX IMVI melanoma 98.3% | SK-MEL-28 melanoma 105% | SK-MEL-2 melanoma 114% | EKVX NSCLC 102% | SN12C renal 104% | UO-31 renal 95.7% | TK-10 renal 111% | ACHN renal 103% | CAKI-1 renal 100% | A498 renal 97.5% | CCRF-CEM leukemia 105% | MOLT-4 leukemia 96.3%

C/C(Cc1ccccc1)=N\O
inactive: HCT-15 colon 96.9% | HT29 colon 101% | SNB-75 CNS 115% | SNB-19 CNS 108% | U251 CNS 104% | PC-3 prostate 88.4% | SK-MEL-5 melanoma 99.4% | UACC-62 melanoma 106% | LOX IMVI melanoma 119% | SK-MEL-28 melanoma 111% | SK-MEL-2 melanoma 104% | EKVX NSCLC 116% | SN12C renal 107% | UO-31 renal 102% | TK-10 renal 103% | ACHN renal 106% | CAKI-1 renal 115% | A498 renal 103%
active: CCRF-CEM leukemia -29.9% | MOLT-4 leukemia 5.17%
